We go through 40 compounds from PubChem BioAssay (NCI).

About 79,000 compounds went through this panel and 15% of them were active in at least one assay; those are over-represented in the sample as a whole. Active and inactive are the calls of the source. Rule as the data show it: active = growth inhibition above about 70%; inactive = the rest. Where a SMILES comes first, the peptide text is derived from it. The star is where a group is joined. Cbz = O=C(OCc1ccccc1)*

One assay is described as follows: NCI Yeast Anticancer Drug Screen. Data for the mec2-1 strain (AID 157). The conditions noted are these: S. cerevisiae mec2-1 strain, at 50.0 µM, hits give high values. The essentials:
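mec2-1 yeast strain, carrying an alteration in DNA damage repair or cell cycle control, was exposed to compounds; growth inhibition was measured relative to vehicle-treated controls.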
Turning to `CCCc1n[nH]c(=S)n1N1C(=S)NC(C)(C)C=C1C`, the growth inhibition is -2% (inactive).

For the compound `CCCc1cc(=O)oc2c3c(c4c(c12)OC(C)(C)C=C4)O[C@H](C)[C@@H](C)C3O` (stereo partly drawn), the growth inhibition was 9.3% (inactive).

`O=C(O)COc1ccc(C(=O)O)cc1`: the growth inhibition is -19.9% (inactive).

As to `C(=Nc1ccc(SSc2ccc(N=Cc3ccc4c(c3)OCO4)cc2)cc1)c1ccc2c(c1)OCO2`, the growth inhibition is 0.05% (inactive).

As to `COc1ccc2c(c1OC)C1(CCN(C)C)CC(O)CCC1C=C2` (stereo not drawn), the growth inhibition was 7.95% (inactive).

As to `N#CC(C#N)=CN1CCCCC1`, the growth inhibition is -4.65% (inactive).

Consider `O=Cc1ccc2ccccc2c1`, for which the growth inhibition was -12% (inactive).

`CC1(C)C(=O)N=C(N)N1C(=O)OCc1ccccc1`: the growth inhibition was -4.45% (inactive).

Turning to `O=C(O)c1cc(=O)[nH]c(SCc2ccccc2)n1`, the growth inhibition was -20.1% (inactive).

With `O=C(O)C1CCC2CCCC21` (stereo not drawn), the growth inhibition is -7.3% (inactive).

With `O=C(NC(Nc1ccc(F)cc1)(C(F)(F)F)C(F)(F)F)C(C(F)(F)F)C(F)(F)F`, the growth inhibition was 88.6% (active).

As to `COC(=O)c1sc(=O)n(-c2ccccc2)c1SCc1ccccc1`, the growth inhibition is -5.15% (inactive).

Consider `COc1cc(/C=C(\OC(C)=O)c2ccc3c(c2)OCO3)cc(OC)c1OC`, for which the growth inhibition was -0.95% (inactive).

Take `O=C(O)COc1c(F)cc(F)cc1Cl`: the growth inhibition was 1.9% (inactive).

Regarding `COc1cc(C(=O)c2cocc2C(=O)c2ccc3c(c2)OCO3)cc(OC)c1OC`, the growth inhibition was -33.3% (inactive).

In the case of `COc1cc(/C=C/C(=O)NCCCCN)ccc1O`, the growth inhibition was 8.9% (inactive).

With `CCC1(C(Cl)(Cl)Cl)C=CC(=O)C=C1`, the growth inhibition is 13.3% (inactive).

Consider `CCC(C(=O)OC)C1CCCCC1` (stereo not drawn), for which the growth inhibition was -27.8% (inactive).

Take `O=c1[nH]nc(SCc2ccccc2)c(=O)[nH]1`: the growth inhibition was -3.5% (inactive).

For the compound `Nc1on(C(=O)c2ccccc2)c(=O)c1Cc1ccccc1`, the growth inhibition was 3.6% (inactive).

As to `O=c1c2ccccc2nc(-c2ccccc2Cl)n1/N=C/c1ccc(Cl)cc1Cl`, the growth inhibition was 5.3% (inactive).

With `CCC(CCC#N)(CCC#N)C(=O)c1ccc(C)s1`, the growth inhibition is -4.3% (inactive).

With `O=C(N/N=C/c1ccc(Cl)cc1Cl)c1ccccc1SSc1ccccc1C(=O)N/N=C/c1ccc(Cl)cc1Cl`, the growth inhibition was 1.55% (inactive).

Another assay is described as follows: NCI Yeast Anticancer Drug Screen. Data for the sgs1 mgt1 strain (AID 161).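 Also: 0% = growth of cultures given vehicle only.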 Particulars: S. cerevisiae sgs1 mgt1 strain, at 50.0 µM, hits give high values. The essentials: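 Growth of a repair-deficient yeast mutant was monitored after compound treatment and expressed as inhibition relative to vehicle-treated cultures.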
For the compound `COC1OC(C)CC(O)C1O` (stereo not drawn), the growth inhibition is 14.7% (inactive).

On to `COc1ccc(CC(=O)c2c(OC)c3c(c4c2OC(C)(C)CC4)OC(C)(C)CC3)cc1OC`, for which the growth inhibition was 8.1% (inactive).

In the case of `COc1ccc(N=C2C(=Nc3ccc(OC)cc3)N(S(=O)(=O)c3ccccc3)C(=S)N2c2ccc(OC)cc2)cc1`, the growth inhibition is -35.5% (inactive).

Take `CCc1ccccc1NC(=O)Sc1cccc(C)c1`: the growth inhibition is 25.6% (inactive).

Take `CC(C)(CO)N=Cc1ccc(Cl)c(Cl)c1`: the growth inhibition was -16.5% (inactive).

On to `Cc1cc(Cl)ccc1OCCCC(=O)NC(Cc1c[nH]c2ccccc12)C(=O)O` (stereo not drawn), for which the growth inhibition was 17.7% (inactive).

Take `O=C(Nc1nnc(C(F)(F)F)s1)c1c(F)cccc1F`: the growth inhibition was 24.9% (inactive).

On to `CCCCCCC(C)Cl` (stereo not drawn), for which the growth inhibition was 15.8% (inactive).

On to `CC(C)=CCC(C)c1ccccn1` (stereo not drawn), for which the growth inhibition is 10.3% (inactive).

With `CC(NC(=O)C(Cc1ccc(O)cc1)NC(=O)C(C)NC(=O)OCc1ccccc1)C(=O)O` (stereo not drawn) (Cbz-Ala-Tyr-Ala-OH; configuration not given here), the growth inhibition was 13.7% (inactive).

For the compound `N=C(N)c1ccncc1`, the growth inhibition was 8.45% (inactive).

As for `CC12CC3CC(C)(C1)CC(N=[N+]=[N-])(C3)C2`, the growth inhibition was -12.1% (inactive).

On to `CC(C)(C)c1cc(Br)c(O)c(CN(Cc2cc(C(C)(C)C)cc(Br)c2O)C2CCCCC2)c1`, for which the growth inhibition was -34.2% (inactive).

For the compound `CCOC(=O)/C(=N/Nc1ccc(C)cc1)N1C(=S)C=C(C)NN(C)C1=S`, the growth inhibition was -31.1% (inactive).

On to `OC1CCC(c2ccccc2)CC1` (stereo not drawn), for which the growth inhibition is 19.9% (inactive).

In the case of `O=C(N/N=C/C=C/c1ccccc1)c1ccccc1O`, the growth inhibition is 56.2% (inactive).

For the compound `O=C(CN1CCCCC1)c1ccc(CCc2ccc(C(=O)CN3CCCCC3)cc2)cc1`, the growth inhibition was 33.9% (inactive).

In the case of `CCCc1n[nH]c(=S)n1N1C(=S)NC(C)(C)C=C1C`, the growth inhibition is 18.1% (inactive).

Consider `CCCc1cc(=O)oc2c3c(c4c(c12)OC(C)(C)C=C4)O[C@H](C)[C@@H](C)C3O` (stereo partly drawn), for which the growth inhibition is -1.45% (inactive).

Take `O=C(O)COc1ccc(C(=O)O)cc1`: the growth inhibition is 3.7% (inactive).

Take `C(=Nc1ccc(SSc2ccc(N=Cc3ccc4c(c3)OCO4)cc2)cc1)c1ccc2c(c1)OCO2`: the growth inhibition was -0.95% (inactive).

In the case of `COc1ccc2c(c1OC)C1(CCN(C)C)CC(O)CCC1C=C2` (stereo not drawn), the growth inhibition is 5.75% (inactive).

As to `N#CC(C#N)=CN1CCCCC1`, the growth inhibition was -12.1% (inactive).

In the case of `O=Cc1ccc2ccccc2c1`, the growth inhibition was -7.45% (inactive).

As for `CC1(C)C(=O)N=C(N)N1C(=O)OCc1ccccc1`, the growth inhibition was -6.6% (inactive).

For the compound `O=C(O)c1cc(=O)[nH]c(SCc2ccccc2)n1`, the growth inhibition was -28.5% (inactive).

In the case of `O=C(O)C1CCC2CCCC21` (stereo not drawn), the growth inhibition is 8.95% (inactive).

On to `O=C(NC(Nc1ccc(F)cc1)(C(F)(F)F)C(F)(F)F)C(C(F)(F)F)C(F)(F)F`, for which the growth inhibition was 91.8% (active).

Consider `COC(=O)c1sc(=O)n(-c2ccccc2)c1SCc1ccccc1`, for which the growth inhibition was 60% (inactive).

`COc1cc(/C=C(\OC(C)=O)c2ccc3c(c2)OCO3)cc(OC)c1OC`: the growth inhibition is 33.2% (inactive).

For the compound `O=C(O)COc1c(F)cc(F)cc1Cl`, the growth inhibition was 18.4% (inactive).

With `COc1cc(C(=O)c2cocc2C(=O)c2ccc3c(c2)OCO3)cc(OC)c1OC`, the growth inhibition was -10.3% (inactive).

On to `COc1cc(/C=C/C(=O)NCCCCN)ccc1O`, for which the growth inhibition is 21.8% (inactive).

As for `CCC1(C(Cl)(Cl)Cl)C=CC(=O)C=C1`, the growth inhibition is -1.85% (inactive).

With `CCC(C(=O)OC)C1CCCCC1` (stereo not drawn), the growth inhibition is -12.3% (inactive).

Take `O=c1[nH]nc(SCc2ccccc2)c(=O)[nH]1`: the growth inhibition is -16.6% (inactive).

As for `Nc1on(C(=O)c2ccccc2)c(=O)c1Cc1ccccc1`, the growth inhibition is 15.9% (inactive).

As to `O=c1c2ccccc2nc(-c2ccccc2Cl)n1/N=C/c1ccc(Cl)cc1Cl`, the growth inhibition is 2.1% (inactive).

Take `CCC(CCC#N)(CCC#N)C(=O)c1ccc(C)s1`: the growth inhibition was 1.3% (inactive).

As for `O=C(N/N=C/c1ccc(Cl)cc1Cl)c1ccccc1SSc1ccccc1C(=O)N/N=C/c1ccc(Cl)cc1Cl`, the growth inhibition is -5.45% (inactive).
